The results in this text go back to publication PMC5540273 (PLoS ONE, 2017).
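Further: KINOMEscan kinase panel screen.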

The assay has as its system CAMK1. The note with it: concentration: 1 μM, replicates: in singlicate; n = 1.
On to `O=C(Nc1n[nH]c2cc(-c3cccs3)ccc12)C1CC1` [SB-731284], for which the “%Inh” value came out at 11%.

Consider `Fc1cc(Cl)ccc1Nc1ccnc2cc(-c3ccc(CN4CCSCC4)o3)ccc12` [GW560106], for which the “%Inh” value was determined as 21%.

For the compound `Fc1cc(Cl)ccc1Nc1ccnc2cc(-c3ccc(CN4CCOCC4)o3)ccc12` [GW560109], the “%Inh” value is 0%.

As to `COc1ccc(NC(=O)c2ccoc2)cc1-c1ccc(C(=O)NCC2CC2)cc1` [GW810437], the “%Inh” value is 0%.

As to `COC(=O)Nc1nc2ccc(Oc3ccc(CC(=O)Nc4cc(C(F)(F)F)ccc4F)cc3)cc2[nH]1` [GW680903], the “%Inh” value was 2%.

Turning to `O=C(Nc1n[nH]c2nc(-c3cccc(O)c3)ccc12)C1CC1` [SB-711805], the “%Inh” value was found to be 0%.

For `Cc1cccc(Nc2nc(N[C@H]3CCCC[C@H]3N)ncc2C(N)=O)c1.Cl` [GSK986310], the “%Inh” value is listed as 54%.

Regarding `CCn1c(-c2nonc2N)nc2c(-c3ccccc3)ncc(OCCCN)c21.O=C(O)C(F)(F)F.O=C(O)C(F)(F)F` [GSK260205], the “%Inh” value is reported as 7%.

For the compound `COc1ccc(C)c(Nc2ccnc(Nc3ccc(-c4cnc[nH]4)cc3)n2)c1.Cl` [GW784041], the “%Inh” value worked out at 17%.

Consider `CS(=O)(=O)c1cccc(CNc2nc(Nc3ccc4c(c3)CCC(=O)N4)ncc2C(F)(F)F)c1`, for which the “%Inh” value was 0%.

With `O=C(O)C(F)(F)F.O=c1[nH]ccc2nc(N[C@@H]3CCNC3)nc(Nc3ccc4c(c3)S(=O)(=O)CC4)c12` [GSK2181306], the “%Inh” value was 82%.

Consider `COc1cc(Nc2nccc(N3CCC(NS(=O)(=O)c4ccc(NC(C)=O)cc4)CC3)n2)cc(OC)c1OC` [GSK1379825], for which the “%Inh” value was 37%.

With `CN(C)CCNS(=O)(=O)c1ccc(-c2ccnc3[nH]ccc23)cc1` [GSK977620], the “%Inh” value amounted to 50%.

On to `Nc1cccc(-c2ccc3c(N)n[nH]c3c2)c1` [GSK2193613], for which the “%Inh” value is on record as 29%.

Consider `Cc1ccc(NC(=O)c2ccnc(N3CCCCC3)c2)cc1-c1ccc(C(=O)NCC2CC2)cc1` [GW775610], for which the “%Inh” value is recorded as 0%.

`c1ccc(Oc2ccc(Nc3ccnc4cc(-c5ccc(CN6CCCCC6)o5)ccc34)cc2)nc1` [GW567143]: the “%Inh” value stood at 28%.

As for `CC(C)c1nc(-c2cccc(NS(=O)(=O)c3c(F)cccc3F)c2)c(-c2ccnc(Nc3ccc(N4CCOCC4)nc3)n2)s1.Cl` [GSK1723980], the “%Inh” value was 47%.

For `CN(c1ccc(NC(=O)N2CCN(CCCN3CCOCC3)CC2)cc1)c1ccnc(Nc2ccc(CS(C)(=O)=O)cc2)n1.Cl` [GW830899], the “%Inh” value is 0%.

For the compound `Cn1cc(-c2ccc3c(c2)CCN3C(=O)Cc2cc(F)cc(F)c2F)c2c(N)ncnc21` [GSK2634140], the “%Inh” value is recorded as 15%.

Consider `CC(C)NCC(Cc1ccccc1)NC(=O)c1cc(Br)c(-c2ccnc3[nH]ccc23)s1.Cl.Cl` (stereo not shown) [GSK1383281], for which the “%Inh” value came to 34%.

Consider `COc1cccc(C2=C(Nc3cccc(O)c3)C(=O)NC2=O)c1` [SB-390771], for which the “%Inh” value is given as 4%.

For `COc1cccc(CC(=O)N2CCc3cc(-c4cn(C)c5ncnc(N)c45)ccc32)c1` [GSK2608899], the “%Inh” value was 16%.

For `O=C(Nc1n[nH]c2nc(-c3ccccc3O)ccc12)C1CC1` [SB-711880], the “%Inh” value was 0%.

As for `N#CC1(c2cccc(C(=O)Nc3cccc(Oc4ccc5nc(NC(=O)C6CC6)sc5n4)c3)c2)CC1`, the “%Inh” value came out at 0%.

As to `COc1cc(Nc2nccc(N3CCC(NC(=O)Nc4ccc5c(c4)OCO5)C3)n2)cc(OC)c1OC` (stereo not shown) [GSK1379766], the “%Inh” value stood at 28%.

In the case of `Cc1ccc(-c2ccc3occ(-c4ccc(S(C)=O)cc4)c3c2)nn1` (stereo not shown), the “%Inh” value was 0%.

For `CN(c1ccc(F)c(NC(=O)c2cccc(OC(C)(C)C#N)c2Cl)c1)c1ccc2nc(NC(=O)C3CC3)sc2n1`, the “%Inh” value stood at 0%.

On to `CN(c1ccc2c(c1)nc(NCc1ccccc1)n2C)c1ccnc(Nc2ccc(CS(C)(=O)=O)cc2)n1.Cl` [GW811603], for which the “%Inh” value came out at 0%.

As to `Nc1ncc(-c2ccc3nccc(-c4ccncc4)c3c2)cc1S(=O)(=O)N1CCCCC1` [GSK1693850], the “%Inh” value was 18%.

Turning to `Nc1ncc(-c2cn[nH]c2)c2scc(-c3ccc4c(c3)CCN4C(=O)Cc3ccccc3)c12` [GSK2593067], the “%Inh” value was found to be 33%.

Take `CN(C)c1ncnc2nc[nH]c12` [SKF-31736]: the “%Inh” value is on record as 0%.

Regarding `Cl.Cl.NC(CNC(=O)c1cc(Br)c(-c2ccnc3[nH]ccc23)s1)c1ccccc1` (stereo not shown) [GSK1322949], the “%Inh” value was 42%.

For `CNc1nccc(-c2ccc3c(N)n[nH]c3c2)n1` [GSK2206003], the “%Inh” value is on record as 24%.

With `COc1cc(Nc2ccnc3cc(-c4ccncc4)ccc23)cc(OC)c1OC.Cl` [GW494610], the “%Inh” value is on record as 20%.

Regarding `COc1cccc(-c2nc(-c3ccccc3)[nH]c2-c2ccncc2)c1` [SB-610250], the “%Inh” value is on record as 1%.

As to `O=C1NC(=O)C(c2ccccc2Cl)=C1Nc1cccc(Cl)c1` [SB-342409], the “%Inh” value is reported as 0%.

With `O=C(O)C(F)(F)F.O=c1[nH]ccc2nc(N[C@@H]3CCNC3)nc(Nc3cc(Cl)cc(Cl)c3)c12` [GSK2188764], the “%Inh” value stood at 84%.
